# Laboratory results as given in PubChem BioAssay (Tox21).
# Where “and” joins values, the source holds several entries; their conditions need not be identical. Equal values may be shown once. Records with an inconclusive call do not appear. Where a call stands in place of a potency, no number is given. The source holds several records for some structures; these can differ, active in one and inactive in another. Calls of active or inactive are those of the source. Unless noted, calls follow the shape of the dose curve; as a rule, active = well fitted curve in the direction sought with a large enough effect in the repeat runs; inconclusive = weak or mixed curves; inactive = no such curve, though single readings can be large; an effect the other way counts as inactive or inconclusive.
# Assays:
# [1] = qHTS assay to identify small molecule agonists of the androgen receptor (AR) signaling pathway in the presence of an antagonist - cell viability counter screen (AID 1259379); conditions: MDA-kb2 viability, CellTiter-Fluor, 16 h; series mostly up to 92.4 µM; also: nearly all actives have a fitted effect of over 25% in size; also: potency is read from the fitted curve at half-maximal effect
# Method in brief: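 MDA-kb2 cells (MMTV-luciferase, AR/GR), 3,000/well, 5 h attachment, then 3.0 µM nilutamide (final) and compounds at 15 concentrations. Viability by CellTiter-Fluor fluorescence after 16 h at 37 °C, 0% CO2, in the reporter wells.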
# [2] = qHTS assay to identify small molecule agonists of the estrogen receptor beta (ER-beta) signaling pathway - cell viability counter screen (AID 1259380); conditions: ER-beta-bla HEK293T viability, CellTiter-Glo luminescence, 16 h; series mostly up to 92.4 µM; also: nearly all actives have a fitted effect of over 30% in size; also: potency is read from the fitted curve at half-maximal effect
# Method in brief: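 ER-beta-UAS-bla HEK293T cells in medium with 2% charcoal-stripped FBS, pre-incubated 6 hr, then treated 16 hr at 37C. Cytotoxicity read in the same wells by CellTiter-Glo luminescence after 30 min at room temperature.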
# [3] = qHTS assay to identify small molecule antagonists of the estrogen receptor beta (ER-beta) signaling pathway - cell viability counter screen (AID 1259382); conditions: ER-beta-UAS-bla HEK293T viability, CellTiter-Glo luminescence, 16 h; series mostly up to 92.4 µM; also: nearly all actives have a fitted effect of over 55% in size; also: potency is read from the fitted curve at half-maximal effect
# Method in brief: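 ER-beta-UAS-bla HEK293T cells in 2% charcoal-stripped FBS medium, treated with compound plus 1 nM 17-beta-estradiol for 16 h at 37C. Viability read by CellTiter-Glo luminescence after 30 min at room temperature in the same wells.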
# [4] = target: Estrogen receptor (Homo sapiens) (UniProt P03372); assay: qHTS assay to identify small molecule agonists of the estrogen receptor alpha (ER-alpha) signaling pathway in the presence of an antagonist (AID 1259383; calls by dose curve; also: top concentration of the series differs between compounds; nearly all actives have a fitted effect of over 15% in size); conditions: VM7Luc4E2 cells, ERE-luciferase, +ICI-182,780, 22 h; series mostly up to 92.4 µM
# Estrogen receptor (Homo sapiens), sequence (P03372 whole entry, looked up): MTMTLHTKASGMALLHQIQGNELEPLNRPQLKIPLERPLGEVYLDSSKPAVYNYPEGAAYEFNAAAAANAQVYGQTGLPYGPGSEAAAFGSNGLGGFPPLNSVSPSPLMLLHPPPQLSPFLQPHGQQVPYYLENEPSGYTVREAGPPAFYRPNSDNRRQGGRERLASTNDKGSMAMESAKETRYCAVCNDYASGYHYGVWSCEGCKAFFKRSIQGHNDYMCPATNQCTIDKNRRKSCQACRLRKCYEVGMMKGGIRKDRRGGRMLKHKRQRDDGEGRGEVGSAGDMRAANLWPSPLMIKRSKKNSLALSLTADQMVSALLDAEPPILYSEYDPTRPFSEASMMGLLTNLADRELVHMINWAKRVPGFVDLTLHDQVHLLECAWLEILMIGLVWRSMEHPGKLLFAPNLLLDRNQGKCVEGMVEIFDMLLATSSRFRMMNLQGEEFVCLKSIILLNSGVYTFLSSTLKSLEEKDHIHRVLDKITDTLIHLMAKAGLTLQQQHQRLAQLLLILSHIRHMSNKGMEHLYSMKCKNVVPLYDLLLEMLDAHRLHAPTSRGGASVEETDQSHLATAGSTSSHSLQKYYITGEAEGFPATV
# Method in brief: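 VM7Luc4E2 cells express endogenous full-length ER-alpha with an ERE-luciferase reporter and were hormone-deprived for 5 days. Compounds at 15 concentrations were added with 10.0nM ICI-182,780 for 22hr at 37C. Luminescence was read with ONE-Glo.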
# [5] = qHTS assay to identify small molecule agonists or antagonists of the thyroid stimulating hormone receptor (TSHR) signaling pathway - wild type cell line counter screen (AID 1259384; calls by dose curve; also: potency is read from the fitted curve at half-maximal effect); conditions: HEK293 wild type, cAMP HTRF counter-screen; series mostly up to 92.4 µM
# Method in brief: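 Wild-type HEK293 cells were plated 18 h at 37 C/5% CO2, pin-dosed with compound plus Ro20-1724 medium, held 30 min at room temperature, then given cAMP-d2 and anti-cAMP-cryptate; fluorescence was read after 1 h. Fifteen concentrations, triplicate.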
# [6] = target: Thyrotropin receptor (Homo sapiens) (UniProt P16473); assay: qHTS assay to identify small molecule antagonists of the thyroid stimulating hormone receptor (TSHR) signaling pathway (AID 1259385; calls by dose curve; also: nearly all actives have a fitted effect of over 20% in size; also: potency is read from the fitted curve at half-maximal effect); conditions: TSHR-HEK293 cAMP HTRF, TSH-stimulated antagonist mode; series mostly up to 92.4 µM
# Thyrotropin receptor (Homo sapiens), sequence (P16473 whole entry, looked up): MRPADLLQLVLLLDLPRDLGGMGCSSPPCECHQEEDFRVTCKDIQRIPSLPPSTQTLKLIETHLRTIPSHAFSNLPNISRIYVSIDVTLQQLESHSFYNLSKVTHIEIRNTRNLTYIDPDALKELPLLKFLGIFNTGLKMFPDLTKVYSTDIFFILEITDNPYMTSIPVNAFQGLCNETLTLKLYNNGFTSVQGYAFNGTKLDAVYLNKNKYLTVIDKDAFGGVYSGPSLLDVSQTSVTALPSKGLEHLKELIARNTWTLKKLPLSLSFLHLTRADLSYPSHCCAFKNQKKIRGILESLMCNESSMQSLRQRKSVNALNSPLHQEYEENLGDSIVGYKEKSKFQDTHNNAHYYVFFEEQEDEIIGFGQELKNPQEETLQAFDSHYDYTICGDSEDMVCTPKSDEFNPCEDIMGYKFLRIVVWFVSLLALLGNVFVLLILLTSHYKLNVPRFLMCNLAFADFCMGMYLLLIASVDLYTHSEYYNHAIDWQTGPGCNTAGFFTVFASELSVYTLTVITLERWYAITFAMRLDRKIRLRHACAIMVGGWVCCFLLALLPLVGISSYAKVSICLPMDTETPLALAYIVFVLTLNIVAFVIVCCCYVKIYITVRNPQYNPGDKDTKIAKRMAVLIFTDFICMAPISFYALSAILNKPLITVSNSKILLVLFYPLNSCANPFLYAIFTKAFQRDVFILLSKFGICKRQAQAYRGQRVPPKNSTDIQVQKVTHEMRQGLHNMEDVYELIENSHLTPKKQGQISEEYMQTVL
# Method in brief: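 TSHR-HEK293 cells were plated and held 18 h at 37C/5% CO2, then given compound plus Ro20-1724 and stimulated with TSH at 1.5 ng/mL final. After 30 min at room temperature, cAMP was detected with cAMP-d2/anti-cAMP-cryptate (1 h) by fluorescence.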
# [7] = qHTS assay to identify small molecule agonists of the estrogen receptor alpha (ER-alpha) signaling pathway in the presence of an antagonist - cell viability counter screen (AID 1259386); conditions: VM7Luc4E2 viability, CellTiter-Fluor fluorescence, 22 h; series mostly up to 92.4 µM;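 also: cells exposed to compounds for 22 h at 37 °C before the viability read; nearly all actives have a fitted effect of over 30% in size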; also: potency is read from the fitted curve at half-maximal effect
# Method in brief: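 Cell viability in VM7Luc4E2 cells (endogenous full-length ER-alpha) measured by CellTiter-Fluor fluorescence in the same wells as the luciferase screen. Cells pre-cultured 5 days in charcoal-stripped serum, then treated 22 h with compounds at 15 concentrations plus 10.0nM ICI-182,780.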
# [8] = target: Androgen receptor (Homo sapiens) (UniProt P10275); assay: qHTS assay to identify small molecule agonists of the androgen receptor (AR) signaling pathway in the presence of an antagonist (AID 1259381; calls by dose curve; also: nearly all actives have a fitted effect of over 15% in size; also: potency is read from the fitted curve at half-maximal effect); conditions: MDA-kb2 MMTV-luciferase, AR agonist + nilutamide, 16 h; series mostly up to 92.4 µM
# Androgen receptor (Homo sapiens), sequence (P10275 whole entry, looked up): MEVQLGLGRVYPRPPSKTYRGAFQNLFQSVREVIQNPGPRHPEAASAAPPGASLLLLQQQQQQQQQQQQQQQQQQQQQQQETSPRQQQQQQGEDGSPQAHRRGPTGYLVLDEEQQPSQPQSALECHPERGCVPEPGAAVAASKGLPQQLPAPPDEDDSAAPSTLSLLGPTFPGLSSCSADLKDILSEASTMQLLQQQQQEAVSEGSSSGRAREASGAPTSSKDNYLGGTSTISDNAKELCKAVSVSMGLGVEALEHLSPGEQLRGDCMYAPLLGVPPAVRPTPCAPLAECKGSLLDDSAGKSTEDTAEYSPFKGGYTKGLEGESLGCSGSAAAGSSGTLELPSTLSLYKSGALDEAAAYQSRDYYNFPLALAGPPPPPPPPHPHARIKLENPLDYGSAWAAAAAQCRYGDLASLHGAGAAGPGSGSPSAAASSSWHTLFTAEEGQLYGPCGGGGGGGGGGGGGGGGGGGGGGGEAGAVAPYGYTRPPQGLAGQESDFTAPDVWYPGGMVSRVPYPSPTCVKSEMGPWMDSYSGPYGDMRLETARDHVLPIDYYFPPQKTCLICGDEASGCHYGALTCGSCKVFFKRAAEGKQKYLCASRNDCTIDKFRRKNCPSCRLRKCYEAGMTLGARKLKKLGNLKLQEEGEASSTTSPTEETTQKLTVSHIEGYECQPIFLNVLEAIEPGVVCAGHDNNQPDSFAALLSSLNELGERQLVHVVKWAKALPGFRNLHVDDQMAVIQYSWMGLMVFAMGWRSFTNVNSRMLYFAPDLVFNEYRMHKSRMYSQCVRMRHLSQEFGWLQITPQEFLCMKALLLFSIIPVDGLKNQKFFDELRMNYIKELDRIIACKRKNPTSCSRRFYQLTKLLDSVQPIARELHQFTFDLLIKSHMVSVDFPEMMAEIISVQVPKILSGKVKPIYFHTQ
# Method in brief: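 MDA-kb2 cells carrying MMTV-luciferase (AR/GR responsive), 3,000 cells/well, co-treated with 3.0 uM nilutamide final. Compounds at 15 concentrations, 16 hr at 37C without CO2. Luciferase luminescence read after 30 min with ONE-Glo.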
# [9] = target: Estrogen receptor beta (Homo sapiens) (UniProt Q92731); assay: qHTS assay to identify small molecule antagonists of the estrogen receptor beta (ER-beta) signaling pathway (AID 1259378; active = well fitted inhibition curve with a large enough effect in the signal ratio in the repeat runs, not every such curve was filed as active; the % refers to the signal ratio); conditions: ER-beta-UAS-bla HEK293T, beta-lactamase FRET ratio, 16 h; series mostly up to 92.4 µM
# Estrogen receptor beta (Homo sapiens), sequence (Q92731 whole entry, looked up): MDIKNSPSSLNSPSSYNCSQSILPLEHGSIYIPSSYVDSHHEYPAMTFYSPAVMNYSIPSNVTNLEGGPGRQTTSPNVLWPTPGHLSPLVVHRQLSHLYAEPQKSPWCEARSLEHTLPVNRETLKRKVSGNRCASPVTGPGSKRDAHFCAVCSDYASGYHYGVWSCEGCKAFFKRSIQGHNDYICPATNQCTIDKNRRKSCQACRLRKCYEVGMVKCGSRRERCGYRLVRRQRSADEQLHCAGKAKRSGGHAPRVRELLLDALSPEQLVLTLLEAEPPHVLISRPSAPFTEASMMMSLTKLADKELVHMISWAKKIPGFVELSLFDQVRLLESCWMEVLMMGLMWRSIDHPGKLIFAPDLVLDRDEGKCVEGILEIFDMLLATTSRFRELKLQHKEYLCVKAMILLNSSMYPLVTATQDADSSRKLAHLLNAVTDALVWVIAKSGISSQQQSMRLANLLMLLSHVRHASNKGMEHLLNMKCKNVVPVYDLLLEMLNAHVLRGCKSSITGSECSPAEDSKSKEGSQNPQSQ
# Method in brief: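 ER-beta-UAS-bla HEK293T (GripTite) cells in 2% charcoal-stripped FBS medium were preincubated 6 hr at 37C, dosed with compound, then stimulated with 1 nM E2 (final) for 16 hr; beta-lactamase reporter read by B/G FRET fluorescence after 2 hr substrate loading.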
Structure (SMILES),Potency [1],Potency [2],Potency [3],Potency [4],Potency [5],Potency [6],Potency [7],Potency [8],Potency [9]
COc1c2c(cc3c1OCO3)CCN(C)C2,inactive,inactive,inactive,inactive,inactive,inactive,inactive,,
COC(=O)c1cc(Oc2ccc(Cl)cc2Cl)ccc1[N+](=O)[O-],inactive,inactive,inactive,inactive,inactive,,,,
CN1C2CCC(C)(C)C1CC(OC(=O)C(O)(c1cccs1)c1cccs1)C2 (stereo not drawn),inactive,inactive,inactive,inactive,inactive,inactive,inactive,,
ClC1=C(Cl)[C@]2(Cl)[C@@H]3[C@H]4C[C@H]([C@@H]5O[C@H]45)[C@@H]3[C@@]1(Cl)C2(Cl)Cl,inactive,inactive,inactive,inactive,inactive,inactive,,,
CCOC(=O)CCN(SN(C)C(=O)Oc1cccc2c1OC(C)(C)C2)C(C)C,inactive,inactive,inactive,inactive,inactive,inactive,inactive,,
NC1CCC(CC2CCC(N)CC2)CC1 (stereo not drawn),60.1 µM (active),inactive,inactive,inactive,,,,,
O=C1C(Cl)=C(Cl)C(=O)C(Cl)=C1Cl,60.9 µM (active) and inactive,60.9 µM (active) and 54.5 µM (active),60.9 µM (active),inactive,,,,inactive,
N#CC(C#N)=NNc1cccc(Cl)c1,1.93 µM (active),15.4 µM (active),,inactive,inactive,inactive,21.7 µM (active),inactive,
CC(Cc1ccc(O)cc1)NCC(O)c1cc(O)cc(O)c1 (stereo not drawn),inactive,inactive,inactive,inactive,0.668 µM (active),inactive,inactive,,
S=C=Nc1ccccc1,inactive,,inactive,inactive,,,inactive,inactive,inactive
CCC(OC(C)=O)C(CC(C)NC)(c1ccccc1)c1ccccc1 (stereo not drawn),49 µM (active),49 µM (active),54.9 µM (active),inactive,inactive,,inactive,inactive,
ClCBr,inactive,,inactive,inactive,inactive,inactive,inactive,,inactive
[O]=[Cr](=[O])([OH])[O][Cr](=[O])(=[O])[OH],27.6 µM (active) and 54.4 µM (active),24.6 µM (active) and 54.4 µM (active),,inactive,inactive,inactive,,inactive,
[F][Sn]([c]1ccccc1)([c]1ccccc1)[c]1ccccc1,4.33 µM (active),1.22 µM (active),1.22 µM (active),inactive,inactive,15.4 µM (active),10.9 µM (active),,
C=C(C)C(=O)[O][Sn]([CH2]CCC)([CH2]CCC)[CH2]CCC,1.72 µM (active),1.37 µM (active),1.54 µM (active),inactive,inactive,12.2 µM (active),8.63 µM (active),,
Cc1cc(C2CC2)nc(Nc2ccccc2)n1,inactive,,inactive,inactive,,inactive,inactive,,inactive
Fc1ccc(C(OCCN2CCN(CCCc3ccccc3)CC2)c2ccc(F)cc2)cc1,26.6 µM (active),26.6 µM (active),26.6 µM (active),inactive,inactive,,29.8 µM (active),inactive,

Structure (SMILES),Potency [1],Potency [2],Potency [3],Potency [4],Potency [5],Potency [6],Potency [7],Potency [8],Potency [9]
CC[C@H](C)[C@H]1O[C@]2(C=C[C@@H]1C)C[C@@H]1C[C@@H](C/C=C(\C)[C@@H](O[C@H]3C[C@H](OC)[C@@H](O[C@H]4C[C@H](OC)[C@@H](NC)[C@H](C)O4)[C@H](C)O3)[C@@H](C)/C=C/C=C3\CO[C@@H]4[C@H](O)C(C)=C[C@@H](C(=O)O1)[C@]34O)O2,19.3 µM (active),9.69 µM (active),21.7 µM (active),inactive,,27.3 µM (active),27.3 µM (active),,
CCOP(=O)(OCC)Oc1nc(Cl)c(Cl)cc1Cl,inactive,8.58 µM (active),,inactive,,,inactive,inactive,
CCN(CC)C(=O)N[C@@H]1C=C2c3cccc4[nH]cc(c34)C[C@@H]2N(C)C1,inactive,inactive,inactive,inactive,inactive,inactive,inactive,,
CC(Cc1ccc2c(c1)OCO2)NO (stereo not drawn),inactive,inactive,inactive,inactive,inactive,inactive,inactive,,
COC(=O)N(OC)c1ccccc1COc1ccn(-c2ccc(Cl)cc2)n1,1.37 µM (active),0.969 µM (active),inactive,inactive,inactive,inactive,0.864 µM (active),,
Nc1ccc(Cl)cc1C(=O)c1ccccc1F,inactive,inactive,inactive,inactive,inactive,inactive,,inactive,
COc1ccc2[nH]cc(CCN(C(C)C)C(C)C)c2c1,inactive,,,,inactive,inactive,inactive,,inactive
Cc1nn(-c2cc(NS(C)(=O)=O)c(Cl)cc2Cl)c(=O)n1C(F)F,inactive,inactive,inactive,,inactive,inactive,inactive,inactive,
Oc1ccc2[nH]cc(CCCCN3CC=C(c4ccccc4)CC3)c2c1,,29.8 µM (active),inactive,,inactive,inactive,inactive,,inactive
Oc1cccc(Cl)c1Cl,inactive,,,inactive,,inactive,inactive,,inactive
C[C@H]1[C@H](c2ccc(Cl)cc2)SC(=O)N1C(=O)NC1CCCCC1,,,inactive,inactive,inactive,,,inactive,inactive
[Cl][Hg][c]1ccccc1,12.2 µM (active),3.44 µM (active),3.06 µM (active),inactive,,,17.2 µM (active),inactive,
CC(Cc1ccccc1)N(C)Cc1ccco1 (stereo not drawn),inactive,inactive,inactive,inactive,inactive,inactive,inactive,inactive,
C=CC(=O)[O][Sn]([CH2]CCC)([CH2]CCC)[CH2]CCC,4.33 µM (active),2.43 µM (active),3.06 µM (active),inactive,,13.7 µM (active),10.9 µM (active),inactive,
Nc1c(Cl)c(Cl)c(Cl)c(Cl)c1Cl,inactive,inactive,inactive,,inactive,inactive,,54.5 µM (active),
CN(C)C(=S)SSC(=S)N(C)C,60.3 µM (active) and 68.6 µM (active) and inactive,135 nM (active) and 1.72 µM (active) and 119 nM (active),479 nM (active) and 273 nM (active) and 237 nM (active),inactive,,,30.2 µM (active) and 30.6 µM (active),inactive,
